PubChem BioAssay AID1445 (SRMLSC, 2008)
In all, about 220,000 compounds went through this assay and about 910 (0.41%) were called active. For the sample, actives were picked, then their nearest neighbours and some compounds at random. Results with a measured potency or affinity are listed apart. A number with no mark means an inactive call.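 The calls were made as follows: active = primary inhibition above the hit cutoff, then over 50% inhibition at one or more dose response concentrations (cut at about 23% in these data, passing the limit was not always enough); inconclusive = conflicting primary data, or primary hits not chosen for dose response; inactive = low primary inhibition, or under 50% at every dose.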

Each molecule was assayed against Aminopeptidase N (Plasmodium falciparum (isolate 3D7)) (UniProt O96935) (assay: malaria alanyl aminopeptidase activity blockers – biochemical, fluorogenic H-Leu-NHMec substrate, 1536-well (AID 1445;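 also: plate controls were DMSO full reaction for no effect and no enzyme background for full effect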)). Conditions: recombinant M1AAP, H-Leu-NHMec fluorogenic kinetic assay; at 30 µM, hits give high values unless noted.
Aminopeptidase N (Plasmodium falciparum (isolate 3D7)), sequence (O96935 whole entry, looked up): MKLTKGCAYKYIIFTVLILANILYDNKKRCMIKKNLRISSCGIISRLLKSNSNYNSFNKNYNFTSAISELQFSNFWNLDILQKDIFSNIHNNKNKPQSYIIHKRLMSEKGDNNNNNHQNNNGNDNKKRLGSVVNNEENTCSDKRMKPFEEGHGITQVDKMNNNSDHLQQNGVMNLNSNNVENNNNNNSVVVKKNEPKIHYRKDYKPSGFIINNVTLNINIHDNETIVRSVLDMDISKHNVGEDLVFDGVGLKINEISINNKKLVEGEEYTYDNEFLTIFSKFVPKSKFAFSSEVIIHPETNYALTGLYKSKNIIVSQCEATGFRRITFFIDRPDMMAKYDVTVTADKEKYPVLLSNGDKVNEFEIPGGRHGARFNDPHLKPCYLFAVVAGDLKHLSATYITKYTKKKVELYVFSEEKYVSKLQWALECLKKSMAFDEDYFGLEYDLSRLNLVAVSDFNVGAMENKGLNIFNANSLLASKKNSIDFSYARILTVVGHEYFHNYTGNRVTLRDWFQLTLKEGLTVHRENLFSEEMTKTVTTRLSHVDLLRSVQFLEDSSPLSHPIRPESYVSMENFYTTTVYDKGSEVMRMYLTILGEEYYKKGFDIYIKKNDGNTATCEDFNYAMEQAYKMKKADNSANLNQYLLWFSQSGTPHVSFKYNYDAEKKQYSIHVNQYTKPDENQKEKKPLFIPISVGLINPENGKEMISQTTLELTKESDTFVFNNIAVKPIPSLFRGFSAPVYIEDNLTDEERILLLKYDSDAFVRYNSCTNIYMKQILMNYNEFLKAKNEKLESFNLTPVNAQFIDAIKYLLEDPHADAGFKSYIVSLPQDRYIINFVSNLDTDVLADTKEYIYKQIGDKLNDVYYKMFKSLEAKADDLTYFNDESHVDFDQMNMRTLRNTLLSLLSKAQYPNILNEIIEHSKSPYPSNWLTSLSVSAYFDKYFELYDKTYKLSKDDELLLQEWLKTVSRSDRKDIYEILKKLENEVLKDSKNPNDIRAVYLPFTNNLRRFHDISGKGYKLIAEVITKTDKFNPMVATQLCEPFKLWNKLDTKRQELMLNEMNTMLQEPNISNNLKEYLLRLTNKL

SMILES	inhibition
COc1ccc(-n2c(SCC(=O)NCc3ccco3)nnc2-c2c[nH]c3ccccc23)cc1	3.42%
COc1cccc(NC(=O)C2CCCN(S(=O)(=O)c3cccc4cccnc34)C2)c1 (configuration not stated)	4.01%
CN(C)CCCNc1oc(-c2ccccc2)nc1C#N	5.83%
O=C(CC1(c2ccc(Cl)cc2)C2CC3CC(C2)CC1C3)NCCO (configuration not stated)	3.19%
COc1cc(NS(=O)(=O)c2ccc(NC(=S)NC(=O)C(C)(C)C)cc2)nc(OC)n1	4.8%
O=C(c1ccco1)N1CCN(C(c2ccccc2Cl)c2nnnn2Cc2cccs2)CC1 (configuration not stated)	1.56%
C=CCc1c(O)c(CC)cc2c(C)cc(=O)oc12	10.9%
O=[N+]([O-])c1ccc(-c2ccc(/C=N/c3c(-c4ccco4)nc4ccccn34)o2)cc1	27.6% (active)
COc1nc(N=C(N)N)nc2ccc(C)cc12	20.7%
CC1=C(C(N)=O)C(c2cccs2)NC(=O)N1 (configuration not stated)	0.41%
COc1ccc(CNC(=O)c2ccccc2SC)cc1	-2.23%
O=C(NC(Cc1ccccc1)C(=O)O)c1ccc(S(=O)(=O)N2CCOCC2)cc1 (configuration not stated)	-4.36%
CCOC(=O)CNC(=O)Cc1ccc(OC)cc1	-3.67%
COc1cc(/C=C/C(=O)O)cc(S(=O)(=O)Nc2ccc3c(c2)OCO3)c1OC	10.2%
CCN1C(=S)SC(=O)C1=C1C=C(C)OC(C)=C1	0.47%
CCOC(=O)c1c(-c2ccc(F)cc2)csc1NC(=O)c1c(-c2ccccc2)noc1C	0.4%
O=C1c2ccccc2C(=O)N1Cc1nc2ccccc2o1	13%
COc1cc(NC(=O)CN(C)Cc2cccc(F)c2)c(C)cc1[N+](=O)[O-]	13.2%
COc1ccc(C(=O)N/N=C/c2c(CO)cnc(C)c2O)cc1	14.8%
O=C(O)CCCN1C(=O)/C(=C/C=C/c2ccco2)SC1=S	7.29%
C[C@H](NC(=O)c1nc[nH]c1C(=O)NCCCCCNC(=O)OC(C)(C)C)C(=O)OC(C)(C)C	-4.42%
C/C(=N/NS(=O)(=O)c1ccc(C)cc1)c1ccc(NC(=O)C(F)(F)F)cc1	2.89%
Cc1cccc(OCCOCCSc2ncccn2)c1	11.6%
O=[N+]([O-])c1cc(C(F)(F)F)ccc1N/N=C/c1cc2ccccc2nc1Cl	-1.36%
CCOP(=O)(OCC)c1nc(-c2cccc3ccccc23)oc1NCc1ccc(OC)cc1	16.1%

SMILES	inhibition
Cc1nc2ccc(Cl)cc2c(-c2ccccc2F)c1CC(=O)O	16.3%
C=CCOC(=O)c1cc(-c2ccc(/C=C3\C(=O)NC(=O)C(C#N)=C3C)o2)ccc1Cl	46.9% (active)
Cc1cccc(C)c1OCc1nc2ccccc2c(=O)n1/N=C/c1c[nH]c2ccccc12	5.57%
CC1=NN(c2nc(-c3ccc(C)cc3)cs2)C(=O)C1N=Nc1ccc2ccccc2c1 (configuration not stated)	-4.56%
N#Cc1cc2c(N)c(C(=O)Nc3ccccc3)sc2nc1N	-0.33%
Cc1cc(NS(=O)(=O)c2ccc(Nc3nc(-c4sc(N)nc4C)cs3)cc2)no1	17.9%
CS(=O)(=O)N(CC(=O)NCc1ccccc1Cl)C1CCCCC1	-3.91%
O=C(CCCn1cnc([N+](=O)[O-])n1)Nc1cccc(O)c1	4.83%
O=C(O)Cc1ccc(-c2ccccc2-c2ccccc2)cc1	6.14%
N/C(=N\OC(=O)CCCOc1ccccc1)c1ccc(Br)cc1	5.3%
O=C1OC(c2cccs2)=N/C1=C\c1ccc(-c2ccccc2Cl)o1	15.5%
Cc1ccc(C2Nc3ccc4ccccc4c3C3=C2C(=O)CC(C)(C)C3)o1 (configuration not stated)	16%
CCCC(=O)OCC(=O)Nc1ccc2c(c1)OCO2	-0.89%
C=CCn1c(=O)/c(=C/c2ccc(F)cc2)s/c1=C(\C#N)c1nnc2n1CCCCC2	20.7%
O=C1Nc2ccccc2N(O)N1c1ccc(S(=O)(=O)Nc2ccccn2)cc1	5.82%
Cc1ccc(S(=O)(=O)N(C)C)cc1NC(=O)COC(=O)c1sc2cc(Cl)ccc2c1Cl	-0.59%
CCN(C1CCCCC1)S(=O)(=O)c1ccc(S(=O)(=O)N2CCN(CCC#N)CC2)cc1	-1.62%
COc1ccccc1CNC(=O)C(Cc1c[nH]c2ccccc12)NC(=O)OCc1ccccc1 (configuration not stated)	2.3%
Cc1cc(-c2nnc(SCC(=O)Nc3nc(-c4ccccc4)cs3)o2)no1	17.1%
CS(=O)(=O)c1ccc2nc(NC(=O)c3ccc(N4C(=O)CCC4=O)cc3)sc2c1	5.15%
Cc1cc(-c2n[nH]c(=S)n2/N=C/C=C/c2ccccc2)n[nH]1	16.6%
Cc1ccc(N2/C(=N/c3nc(C)cc(C)n3)NC(=O)CC2C(=O)O)cc1 (configuration not stated)	-5.89%
Cc1ccc(NC(=O)N2CCC(C(=O)NCc3ccc(F)cc3)CC2)cc1	10.1%
O=C(CSc1nnc(CCCN2C(=O)c3cccc4cccc(c34)C2=O)n1-c1ccccc1)NCCCO	13.2%
Cc1ccc(CNC(=O)CCNS(=O)(=O)c2ccc(C)cc2)cc1	9.63%

SMILES	inhibition
O=C(N/N=C/c1ccccc1C(=O)O)c1ccccc1Br	-4.66%
CCn1nnnc1NCc1ccc(N2CCCC2)cc1	5.58%
COc1cc(/C=N/Nc2nc(Nc3ccc(C)cc3)nc(-n3nc(C)cc3C)n2)cc(OC)c1OC	0.21%
Cc1onc(-c2c(F)cccc2Cl)c1C(=O)Nc1ccc(S(=O)(=O)Nc2ncccn2)cc1	13.8%
Cc1ccc(C2=NNC(=O)C(c3c[nH]c4ccccc34)C2)cc1 (configuration not stated)	1.55%
O=C(Nc1ccc(S(=O)(=O)NCc2ccco2)cc1)c1ccncc1	6.85%
O=C(N/N=C/c1cc([N+](=O)[O-])ccc1O)c1ccncc1	18.8%
Cc1nc(-c2cccc(NS(=O)(=O)c3ccc4ccccc4c3)c2)cs1	11.2%
O=C(COc1ccc(Br)cc1)N1CCOCC1	-2.69%
O=C(N/N=C/c1ccc(Sc2ccccn2)o1)c1cc2ccccc2cc1O	33%
Clc1ccc(-c2nn3cnnc3s2)c(Cl)c1	0.7%
CCCN1C(=O)/C(=C/c2c(NCCCOCC)nc3c(C)cccn3c2=O)SC1=S	-3.51%
CCC(=O)c1c(NC(C)C)cc(C)oc1=O	2.35%
COc1cccc(-c2nnc(SCC3CNC(=O)O3)n2-c2ccc(Cl)cc2)c1 (configuration not stated)	3.85%
COC(=O)c1c(C)oc2ccc(NS(=O)(=O)c3cccs3)cc12	6.82%
Nc1c(N(CCO)C(=O)C2CCCCC2)c(=O)[nH]c(=O)n1Cc1ccccc1	3.34%
COc1ccc(NC(=O)CSc2nnc(Cc3cccn3C)n2-c2ccc(OC)cc2)cc1	5.21%
Cc1c(Cl)cnc(NC(=O)CSc2nncs2)c1Cl	-1.74%
COc1ccc(S(=O)(=O)NCCC(C)C)cc1OC	-0.02%
COc1ccc(CNC(=O)C2CCN(S(=O)(=O)c3cccc4cccnc34)CC2)cc1	11.4%
CC(C)OCCCNC(=O)c1ccc2c(=O)n(Cc3ccc4c(c3)OCO4)c(=S)[nH]c2c1	-0.14%
O=C(CSc1nnc(Cc2cc(=O)[nH]c(=O)[nH]2)n1-c1ccc(Cl)cc1)NCC1CCCO1 (configuration not stated)	0.41%
O=C1CC(c2ccccc2F)c2c(c3ccccc3[nH]c2=O)O1 (configuration not stated)	0.7%
CCS(=O)(=O)N1CCC(C(=O)NCc2cccs2)CC1	10.2%
CCn1c(CCNC(=O)c2ccc(Cl)c(Cl)c2)nnc1SCCOc1ccc(OC)cc1	1.21%

SMILES	inhibition
CSC1=N/C(=C\c2ccc(Br)o2)C(=O)S1	1.89%
CCOc1cc(CNc2ccccc2)cc(Br)c1OCc1ccccc1F	6.06%
CC1=NN(C(=O)Cc2ccc([N+](=O)[O-])cc2)C(O)(c2cccnc2)C1 (configuration not stated)	7.72%
NS(=O)(=O)c1ccc(CCNC(=O)C2CCN(S(=O)(=O)c3ccc(Br)s3)CC2)cc1	2.64%
CCC(=O)Nc1ccc(-n2nnnc2SCC(=O)NNC(=O)c2ccco2)cc1	4.76%
Fc1ccc(C2=Nn3c(nnc3-c3ccco3)SC2)cc1	4.7%
Cc1ccc(S(=O)(=O)/N=C2/C=C(Sc3ncn[nH]3)C(=O)c3ccccc32)cc1	14.9%
COc1cc2c(cc1OC)CN(C(=O)CSc1nnc(C)s1)CC2	25.4% (active)
CC1CCC(C(C)C)C(OC(=O)COC(=O)c2cc(O)ccc2N)C1 (configuration not stated)	6%
COc1ccc(S(=O)(=O)Nc2cc(Cl)ccc2OC)cc1	4.45%
CCOc1ccc(C(=O)N/N=C(/C)C2C(=O)c3ccccc3C2=O)cc1	4.51%
CCC(CC)C(=O)OCC(=O)Nc1ccc(S(=O)(=O)N2CCOCC2)cc1OC	-0.13%
O=C(CN1CCC(C(=O)c2cccc(F)c2)CC1)NCc1cccs1	11.7%
CCOC(=O)c1csc(NC(=O)c2ccc(OC)c(OC)c2)n1	1.77%
CCOc1cc(/C=C2\N=C(SCC)SC2=O)cc([N+](=O)[O-])c1OC(C)=O	60.6% (active)
Cc1cc(C)n(-c2cc(-n3nc(C)cc3C)ncn2)n1	7.79%
CCOC(=O)CNS(=O)(=O)c1ccc2c3c(cccc13)C(=O)N2CC	7.58%
CCOc1ccc(C(Nc2cccnc2)c2cc(Cl)c3cccnc3c2O)cc1 (configuration not stated)	-6.83%
N#Cc1nc(-c2ccc(F)cc2)oc1NCCN1CCOCC1	3.45%
COc1cc(/C=C/c2nc(-c3ccccc3O)n[nH]2)cc(OC)c1OC	1.7%
Cc1nn(-c2ccccc2)c(C)c1NC(=O)Cc1cccs1	4.27%
CC(C)(C)NC(=O)CN(C(=O)CS(=O)CC(=O)Nc1ccc(F)cc1)c1ccc(Cl)cc1 (configuration not stated)	3.41%
